Reference: PubChem BioAssay AID1159580 (chemical genetic matrix, 2015)
Where “and” joins values, the source holds several entries; their conditions need not be identical. Identical values can stand only once. Screen size: about 5,500 compounds; about 2,000 (36%) were called active. About 18% were inconclusive and are not listed. Cut-off read from the data, not from the text of the source: active = normalized growth mostly below about 0.91 (no sharp cut-off); inconclusive = no clear call, values can overlap the other calls; inactive = mostly above about 0.92. This is one part of the list.

Experiment: chemical genetic growth profiling, strain panel (AID 1159580);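 note: tested at 20 µM; growth read once vehicle control cultures reached saturation at 30 °C; 1 = growth at the plate median or of vehicle wells; lower values mean less growth of the strain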
Settings: growth OD

Measured: normalized growth

CC1(C)O[C@@H]2CC3C4CCC5=CC(=O)CCC5(C)C4(F)C(O)CC3(C)[C@]2(C(=O)CCl)O1 (stereo partly specified)
inactive: S. cerevisiae deletion strains, locus YAL013W, strain DEP1, active compounds read low 0.996 | S. cerevisiae deletion strains, locus YBR021W, strain FUR4, active compounds read low 1.04 | S. cerevisiae deletion strains, locus YBR229C, strain ROT2, active compounds read low 1 | S. cerevisiae deletion strains, locus YCL029C, strain bik1, active compounds read low 1 | S. cerevisiae deletion strains, locus YDL035C, strain GPR1, active compounds read low 0.979 | S. cerevisiae deletion strains, locus YDL074C, strain BRE1, active compounds read low 1.02 | S. cerevisiae deletion strains, locus YDL101C, strain DUN1, active compounds read low 0.994 | S. cerevisiae deletion strains, locus YDL134C, strain PPH21, active compounds read low 0.994 | S. cerevisiae deletion strains, locus YDL185W, strain tfp1, active compounds read low 0.967 | S. cerevisiae deletion strains, locus YDL192W, strain arf1, active compounds read low 0.986 | S. cerevisiae deletion strains, locus YDR101C, strain arx1, active compounds read low 1.03 | S. cerevisiae deletion strains, locus YDR150W, strain NUM1, active compounds read low 0.981 | S. cerevisiae deletion strains, locus YDR162C, strain NBP2, active compounds read low 0.963 | S. cerevisiae deletion strains, locus YDR318W, strain mcm21, active compounds read low 0.979 | S. cerevisiae deletion strains, locus YDR388W, active compounds read low 0.996 | S. cerevisiae deletion strains, locus YDR502C, strain sam2, active compounds read low 0.99 | S. cerevisiae deletion strains, locus YEL061C, strain CIN8, active compounds read low 0.998 | S. cerevisiae deletion strains, locus YER110C, active compounds read low 0.975 | S. cerevisiae deletion strains, locus YER155C, strain BEM2, active compounds read low 1.01 | S. cerevisiae deletion strains, locus YER167W, strain BCK2, active compounds read low 0.994 | S. cerevisiae deletion strains, locus YGL078C, strain dbp3, active compounds read low 0.993 | S. cerevisiae deletion strains, locus YGL086W, strain mad1, active compounds read low 1.01 | S. cerevisiae deletion strains, locus YGL248W, strain PDE1, active compounds read low 1 | S. cerevisiae deletion strains, locus YGR078C, strain PAC10, active compounds read low 1.01 | S. cerevisiae deletion strains, locus YGR135W, strain pre9, active compounds read low 0.973 | S. cerevisiae deletion strains, locus YGR252W, strain gcn5, active compounds read low 1.02 | S. cerevisiae deletion strains, locus YHR030C, strain SLT2, active compounds read low 0.985 and 1 | S. cerevisiae deletion strains, locus YHR079C, strain IRE1 (second series), active compounds read low 0.992 | S. cerevisiae deletion strains, locus YHR079C, strain IRE1, active compounds read low 1 | S. cerevisiae deletion strains, locus YHR094C, strain hxt1, active compounds read low 0.998 | S. cerevisiae deletion strains, locus YHR129C, strain ARP1, active compounds read low 0.996 | S. cerevisiae deletion strains, locus YHR200W, strain rpn10, active compounds read low 0.988 | S. cerevisiae deletion strains, locus YIL066C, strain RNR3, active compounds read low 1 | S. cerevisiae deletion strains, locus YIL073C, strain SPO22, active compounds read low 0.889 | S. cerevisiae deletion strains, locus YIL125W, strain kgd1, active compounds read low 1.01 | S. cerevisiae deletion strains, locus YIR030C, strain dcg1, active compounds read low 0.983 | S. cerevisiae deletion strains, locus YJL095W, strain BCK1, active compounds read low 1.03 and 1.02 | S. cerevisiae deletion strains, locus YJL134W, strain LCB3, active compounds read low 0.989 | S. cerevisiae deletion strains, locus YJL168C, strain set2, active compounds read low 1 | S. cerevisiae deletion strains, locus YJL187C, strain SWE1 (second series), active compounds read low 1.01 | S. cerevisiae deletion strains, locus YJR043C, strain POL32, active compounds read low 1.01 | S. cerevisiae deletion strains, locus YJR066W, strain TOR1, active compounds read low 0.972 | S. cerevisiae deletion strains, locus YKL009W, strain mrt4, active compounds read low 0.956 | S. cerevisiae deletion strains, locus YKL068W, active compounds read low 0.98 | S. cerevisiae deletion strains, locus YKL085W, strain MDH1 (second series), active compounds read low 0.975 | S. cerevisiae deletion strains, locus YKL085W, strain MDH1, active compounds read low 0.975 | S. cerevisiae deletion strains, locus YKL190W, strain CNB1, active compounds read low 0.977 | S. cerevisiae deletion strains, locus YKR001C, strain vps1, active compounds read low 1.01 | S. cerevisiae deletion strains, locus YLR039C, strain RIC1, active compounds read low 0.938 | S. cerevisiae deletion strains, locus YLR058C, strain SHM2, active compounds read low 0.991 | S. cerevisiae deletion strains, locus YLR102C, strain apc9, active compounds read low 0.995 | S. cerevisiae deletion strains, locus YLR113W, strain HOG1, active compounds read low 1.04 | S. cerevisiae deletion strains, locus YLR262C, strain YPT6, active compounds read low 0.942 | S. cerevisiae deletion strains, locus YLR268W, strain sec22, active compounds read low 0.99 | S. cerevisiae deletion strains, locus YLR330W, strain CHS5, active compounds read low 0.996 | S. cerevisiae deletion strains, locus YLR342W, strain FKS1 (second series), active compounds read low 1.01 | S. cerevisiae deletion strains, locus YLR371W, strain rom2, active compounds read low 1 | S. cerevisiae deletion strains, locus YLR418C, strain cdc73, active compounds read low 0.944 | S. cerevisiae deletion strains, locus YML016C, strain PPZ1, active compounds read low 1 | S. cerevisiae deletion strains, locus YML032C, strain rad52, active compounds read low 1.01 | S. cerevisiae deletion strains, locus YML124C, strain tub3, active compounds read low 1 | S. cerevisiae deletion strains, locus YMR078C, strain ctf18, active compounds read low 0.99 | S. cerevisiae deletion strains, locus YMR223W, strain ubp8, active compounds read low 0.97 | S. cerevisiae deletion strains, locus YMR263W, strain SAP30, active compounds read low 1 | S. cerevisiae deletion strains, locus YMR307W, strain GAS1, active compounds read low 1.01 | S. cerevisiae deletion strains, locus YNL067W, strain RPL9B, active compounds read low 1.02 | S. cerevisiae deletion strains, locus YNL153C, strain GIM3, active compounds read low 1.06 | S. cerevisiae deletion strains, locus YNL183C, strain NPR1, active compounds read low 0.972 | S. cerevisiae deletion strains, locus YNL233W, strain BNI4, active compounds read low 1.04 | S. cerevisiae deletion strains, locus YNL250W, strain rad50, active compounds read low 0.987 | S. cerevisiae deletion strains, locus YNL271C, strain bni1, active compounds read low 0.986 | S. cerevisiae deletion strains, locus YNL298W, strain CLA4, active compounds read low 0.994 | S. cerevisiae deletion strains, locus YNL307C, strain MCK1, active compounds read low 0.995 | S. cerevisiae deletion strains, locus YNR052C, strain pop2, active compounds read low 0.985 | S. cerevisiae deletion strains, locus YOL006C, strain TOP1, active compounds read low 1.01 | S. cerevisiae deletion strains, locus YOL012C, strain htz1 0.917 | S. cerevisiae deletion strains, locus YOL147C, strain pex11, active compounds read low 0.996 | S. cerevisiae deletion strains, locus YOR061W, strain CKA2, active compounds read low 0.994 | S. cerevisiae deletion strains, locus YOR069W, strain VPS5, active compounds read low 0.99 | S. cerevisiae deletion strains, locus YOR136W, strain idh2, active compounds read low 0.995 | S. cerevisiae deletion strains, locus YOR144C, strain elg1, active compounds read low 1.01 | S. cerevisiae deletion strains, locus YOR184W, strain ser1, active compounds read low 0.958 | S. cerevisiae deletion strains, locus YOR231W, strain MKK1, active compounds read low 1.02 | S. cerevisiae deletion strains, locus YOR316C, strain cot1, active compounds read low 0.983 | S. cerevisiae deletion strains, locus YPL256C, strain CLN2, active compounds read low 0.989 | S. cerevisiae deletion strains, locus YPR119W, strain clb2, active compounds read low 0.997 | S. cerevisiae deletion strains, locus YPR141C, strain kar3, active compounds read low 0.99 | S. cerevisiae deletion strains, locus YPR163C, strain tif3, active compounds read low 0.993 | S. cerevisiae deletion strains, locus YPR167C, strain met16, active compounds read low 0.984 | S. cerevisiae deletion strains, strain wtn01, active compounds read low 0.987 | S. cerevisiae strains, strain wild type, active compounds read low 0.994
